# Results: PubChem BioAssay (NCI)
# The panel holds about 83,000 compounds, 20% with a hit somewhere; the sample as a whole holds those more often.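 Interpretation: 100, growth as untreated; towards 0, rising growth inhibition; 0, no net growth; 0 to -100, cell death. Compounds scoring below 10 were considered active.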 The source made the active and inactive calls.
# Tested on: MDA-MB-468 breast
# Assay: NCI-60 one-dose screen, 48 h (100 = growth as untreated, 0 = no growth, -100 = all killed)
# Conditions: 10 µM unless noted
row,SMILES,growth
1,O=C(/C=C/C12c3ccccc3C(c3ccccc31)C1C(=O)NC(=O)C12)c1cccs1 (configuration not stated),45.8% (inactive)
2,Nc1nc(N)c2nc(CNc3ccc(C(=O)CC(CCC(=O)O)C(=O)O)cc3)cnc2n1 (configuration not stated),65.4% (inactive)
3,Cc1cnc(-c2ccc(-c3ccc(NC(=O)Nc4c(F)cc(F)cc4F)cc3F)c3c2C(=O)NC3)[nH]1,39.6% (inactive)
4,O=C(Nc1ccc(-c2ccc3c(c2)NC(=O)/C3=C\c2ccc[nH]2)cc1)NC1CC1,-4.36% (active)
5,Cc1ccc(Oc2c(/C=N/NC(=O)Cn3c(=O)sc4ccccc43)c(C)nn2-c2ccccc2)cc1,41% (inactive)
6,COc1cc(-c2nc(N=Nc3c(O)[nH]c4ccc(Br)cc34)[nH]c(=O)c2C#N)cc(OC)c1OC,103% (inactive)
7,Cc1cc(C(C)(C)C)cc(C)c1Br,113% (inactive)
8,COC(=O)Nc1nc2ccc(C(=O)c3ccc(F)cc3)cc2[nH]1,25.9% (inactive)
9,[2H]c1nc(Nc2ncc(F)c(-c3cc(F)c4nc(C)n(C(C)C)c4c3)n2)c([2H])c([2H])c1CN1CCN(CC)CC1,90.1% (inactive)
10,CN1CCN(CCCOc2cccc3nc(Nc4cc(Cl)cc(Cl)c4)ccc23)CC1,-52.6% (active)
11,C=C(C)[C@@H]1CC[C@]2(C(=O)OC)CC[C@]3(C)[C@H](CC[C@@H]4[C@@]5(C)C/C(=C/c6ccc(OC)cc6)C(=O)C(C)(C)[C@@H]5CC[C@]43C)[C@@H]12,76% (inactive)
12,COc1cccc(-c2cn3nc(-c4cn(C)c5ccccc45)sc3n2)c1,103% (inactive)
